High-throughput results (PubChem BioAssay)
Shown are actives, neighbours in structure and some others; about 3.4% of the full set was active somewhere.
PAFAH1B2 FP inh: inhibitors of human PAFAH1B2; recombinant PAFAH1B2, FP-rhodamine activity probe, fluorescence polarization; hit rate 1.2% among 340,000; AID 492953; inhibition, % at 3.39 µM; P68402;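 active = inhibition above the mean of all tested compounds plus 3 SD, cut at about 24% in these data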;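 also: 0% = enzyme with DMSO and 100% = wells lacking PAFAH1B2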
pPAFAH inh: inhibitors of human plasma PAF acetylhydrolase (pPAFAH); Q13093; recombinant pPAFAH, FP-rhodamine probe fluorescence polarization; inhibition, % at 3.39 µM; hit rate 1.5% among 330,000;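 active = inhibition above the mean inhibition across the screen plus 3 SD, cut at about 25% in these data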;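 also: inhibitors block binding of the rhodamine activity-based probe so polarization drops; 0% = enzyme with DMSO and 100% = wells lacking pPAFAH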
PAFAH2 inh: inhibitors of human PAFAH2; Q99487; recombinant PAFAH2, FP-rhodamine activity probe, fluorescence polarization; inhibition, % at 3.39 µM; hit rate 0.99% among 340,000;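 active = inhibition above the mean over all tested compounds plus 3 SD, cut at about 30% in these data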;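 also: inhibitors block probe labeling of enzyme so polarization drops; 0% = enzyme with DMSO and 100% = wells lacking PAFAH2 protein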
PAFAH1B3 inh: inhibitors of human PAFAH1B3; inhibition, % at 3.39 µM; Q15102; recombinant PAFAH1B3, FP-rhodamine probe, fluorescence polarization; hit rate 0.28% among 340,000;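 active = inhibition above the screen-wide average of all tested compounds plus 3 SD, cut at about 25% in these data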;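 also: 0% = enzyme with DMSO only and 100% = wells lacking PAFAH1B3 protein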
Target sequence (Q15102 whole entry, looked up): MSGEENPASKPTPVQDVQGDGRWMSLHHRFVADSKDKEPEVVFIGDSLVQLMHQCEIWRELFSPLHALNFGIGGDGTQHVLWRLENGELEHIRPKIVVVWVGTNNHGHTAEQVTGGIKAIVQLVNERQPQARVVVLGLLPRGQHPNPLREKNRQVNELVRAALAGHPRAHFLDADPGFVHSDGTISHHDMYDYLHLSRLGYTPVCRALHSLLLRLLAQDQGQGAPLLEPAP
PP1 inh: counter-screen for PP5 inhibitors: inhibitors of human PP1-alpha. inhibition, % at 6.7 µM. purified PP1alpha, OMFP fluorescence. hit rate 0.9% among 320,000. AID 2235. P62136;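 active = inhibition above the mean inhibition of all tested compounds plus 3 SD, computed separately for each screening campaign, cut at about 15% in these data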
Target sequence (P62136 whole entry, looked up): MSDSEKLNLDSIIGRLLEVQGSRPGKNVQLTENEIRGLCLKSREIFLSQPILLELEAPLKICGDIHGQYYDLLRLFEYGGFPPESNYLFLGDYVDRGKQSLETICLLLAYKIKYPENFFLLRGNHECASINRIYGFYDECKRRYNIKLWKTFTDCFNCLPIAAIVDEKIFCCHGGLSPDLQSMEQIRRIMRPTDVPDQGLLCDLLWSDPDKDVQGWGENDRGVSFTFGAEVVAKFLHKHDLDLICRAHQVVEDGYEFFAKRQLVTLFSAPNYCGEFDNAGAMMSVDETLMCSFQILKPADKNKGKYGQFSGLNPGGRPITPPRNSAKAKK
PP5 primary: blocks human protein phosphatase 5 activity | P53041 | purified PP5c, OMFP substrate fluorescence | inhibition, % at 6.7 µM | hit rate 0.18% among 320,000 | AID 1987;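 active = inhibition above the campaign's mean inhibition across all tested compounds plus 3 SD, cut at about 9.5% in these data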;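 also: 0% = DMSO only and 100% = 100 µM cantharidin control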
PAFAH2 confirm: confirmation of human PAFAH2 inhibitors. shares compounds with PAFAH2 inh. recombinant PAFAH2, FP-rhodamine activity probe, fluorescence polarization. inhibition, % at 3.39 µM. hit rate 65% among 2,300. AID 493030;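 active = mean inhibition over three repeats above a set limit taken from the earlier primary screen, cut at about 30% in these data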;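 also: inhibitor blocks binding of rhodamine activity probe so polarization falls; 0% = enzyme with DMSO and 100% = wells lacking PAFAH2 protein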
* = called active by the depositor; x = no result given.

SMILES	PAFAH1B2 FP inh	pPAFAH inh	PAFAH2 inh	PAFAH1B3 inh	PP1 inh	PP5 primary	PAFAH2 confirm
CCSC1=N/C(=C\c2ccc(C(=O)O)cc2)C(=O)S1	0	2	31*	11	3	0	15
CCn1c(COc2ccc(Cl)cc2)nnc1SC1CCc2ccccc2C1=O (stereo not drawn)	6	7	-3	-4	1	2	x
COC(=O)N/N=C/c1ccc(-c2cccc(Cl)c2)o1	0	3	-2	-4	0	1	x
O=C(COC(=O)c1cccc(S(=O)(=O)N2CCCC2)c1)Nc1ccccc1	5	8	72*	8	1	0	76*
OCC[C@H]1C[C@H](O)[C@@H](O)[C@@]2(CCCO2)O1	8	3	-2	12	-4	1	x
Cc1nc(N2CCC(C)CC2)c2c(C)c(C(=O)Nc3cccc(C(F)(F)F)c3)sc2n1	-15	-2	-31	-25	-4	4	x
COCCN(CC1CCCN(C2Cc3ccccc3C2)C1)C(=O)c1cccc(C)c1 (stereo not drawn)	2	5	32*	-3	5	-2	19
COc1ccccc1CNC(=O)COC(=O)c1ccc(Cl)c(N)c1	-1	16	33*	1	3	-1	35*
Oc1[nH]c2ccccc2c1N=Nc1nc2ccccc2s1	7	8	52*	-3	1	4	20
Cc1ccc(NC(=O)COC(=O)C2CC2)c(Br)c1	4	20	55*	10	-8	-9	39*
COc1ccccc1/C=C/C(=O)OCC(=O)N1CCc2ccccc21	2	1	77*	5	7	6	71*
CSCCC(=O)Nc1nc(-c2ccccn2)cs1	1	x	2	5	x	x	x
CCC(CO)Oc1cc(NCc2ccc(OC)cc2)c2ncn(C(C)C)c2c1 (stereo not drawn)	15	11	8	5	0	2	x
O=C(NC1CCCCC1)C(c1ccncc1)N(C(=O)Cn1nnc(-c2cccs2)n1)C1CCCC1 (stereo not drawn)	-1	6	62*	-4	1	3	54*
CN(C)S(=O)(=O)c1ccc(Cl)c(NC(=O)COC(=O)c2ccc3c(c2)NC(=O)CS3)c1	1	0	48*	1	-2	1	40*
O=C(COC(=O)c1ccccc1SCC(=O)N1CCCC1)NC1CCCCC1	2	4	83*	4	-4	1	73*
N#CC1(NC(=O)COC(=O)c2ccccc2SCC(=O)N2CCCC2)CCCCC1	-8	9	81*	-2	-2	0	80*
Cc1nnc(SCC(=O)Nc2cc(S(=O)(=O)N3CCOCC3)ccc2C)s1	6	x	1	7	x	x	x
C/C(=C\c1ccccc1)C(=O)NCCN1CCOCC1	-1	-1	-1	-5	-2	5	x
COc1ccc(C/C(N)=N/OC(=O)c2ccc(Cl)cc2)cc1	5	5	51*	5	-3	4	39*
CCOc1ccccc1NC(=O)C(CC)Sc1nc2ccsc2c(=O)n1CCC(=O)O (stereo not drawn)	-3	-3	2	2	4	2	x
CC(C)C(NS(=O)(=O)c1cccc(C(F)(F)F)c1)C(=O)O (stereo not drawn)	4	6	3	8	-1	-2	x
CCCn1c(C)cc(-c2csc(N)n2)c1C	1	16	4	2	7	4	x
N#Cc1c(SCc2ccccc2)sc(C(=O)c2ccccc2)c1N	0	-1	3	10	-4	-1	x
CN(Cc1nccn1C)C(=O)c1cc(COc2cccc(C(F)(F)F)c2)on1	6	9	-3	5	-2	2	x
SMILES	PAFAH1B2 FP inh	pPAFAH inh	PAFAH2 inh	PAFAH1B3 inh	PP1 inh	PP5 primary	PAFAH2 confirm
CS(=O)(=O)N1CCN(c2ccc(C(=O)NC34CC5CC(CC(C5)C3)C4)cc2[N+](=O)[O-])CC1	22	-4	10	-2	-3	0	x
O=C1NCC(Nc2ccc(Br)cc2)C(=O)N1 (stereo not drawn)	-2	x	5	2	x	x	x
CC(C)c1ccc(O)c(NC(=S)NC(=O)c2ccc3c(c2)OCO3)c1	6	7	30*	0	4	8	21
CCOc1ccc2nc(SCC(=O)N3CCCCCC3)c(C#N)cc2c1	-1	2	-14	0	-1	1	x
COc1ccc(C(=O)OCC(=O)NC2CCCC2)c(OC)c1OC	1	12	89*	4	-2	2	81*
CCOc1ccc(NC(=O)COC(=O)C2C3CC4OC(=O)C2C4C3)cc1 (stereo not drawn)	1	-2	47*	2	-3	0	40*
O=C(OCCc1cc2ccccc2c(=O)o1)c1ccc2c(c1)OCO2	0	5	8	0	-3	1	x
O=C(COC(=O)C1CC1)NC(=O)c1ccccc1	11	0	32*	2	0	-1	13
COc1cccc(C(=O)OCC(=O)Nc2cc(C)on2)c1OC	2	8	74*	7	x	x	52*
CC(C)(C)c1ccc(C(=O)OCC(=O)NCc2ccco2)cc1	11	19	55*	12	-1	1	57*
COc1cc(C(=O)OCC(=O)N2CCCCCC2)c([N+](=O)[O-])cc1OC	6	3	35*	12	x	x	24
COc1cccc(C(=O)OCC(=O)NCCC2=CCCCC2)c1	3	22	38*	2	x	x	23
COc1ccc(NS(=O)(=O)c2cccc(NC(=O)c3ccc(S(=O)(=O)N4CCCCCC4)cc3)c2)cc1	-18	-27	-86	-39	1	1	x
COc1cc(/C=C/C(=O)OCC(=O)N2CCC(C)CC2)ccc1OCC#N	1	0	42*	9	-2	0	22
COC(=O)C1=C(C)NC(C)=C(C(=O)OC)C1C(=O)OCc1nnc(-c2ccccc2Cl)o1	0	x	5	1	x	x	x
COC(=O)[C@@H](Cc1c[nH]c2ccccc12)NC(=O)CNC(=O)c1ccccc1OC	9	3	-3	1	-2	0	x
Cc1ccc(CSc2nnc(SCC(=O)N/N=C/c3c[nH]c4ccccc34)s2)cc1	4	x	30*	2	x	x	31*
Cc1cccc2cc(/C=C/C(=O)c3ccco3)c(Cl)nc12	x	3	x	x	-1	2	x
O=C1C(=Cc2ccco2)CCC1=Cc1ccco1	4	x	56*	5	x	x	18
O=C(COC(=O)C1=COCCO1)Nc1ccc(F)cc1	2	7	69*	5	-2	-2	59*
COc1ccc(C(=O)N(Cc2cccs2)C2CCS(=O)(=O)C2)cc1 (stereo not drawn)	2	-2	-2	4	-3	3	x
